Test results: PubChem BioAssay (NCATS)
“And” between values parts separate entries of the source, which are not always exact repeats. Equal entries are not always repeated. Inconclusive results are not listed. The source made the active and inactive calls. Unless noted, calls follow the shape of the dose curve; as a rule, active = well fitted curve in the direction sought with a large enough effect; inconclusive = small, poorly fitted or top-dose-only effect, or another doubt; inactive = no such curve, though single readings can be large; an effect the other way counts as inactive or inconclusive.

How the values were obtained:
[1] = S16 Schwann cell PMP22 intronic element firefly luciferase assay (AID 624032); also: nearly all actives have a fitted effect of over 30% in size; also: potency is read from the fitted curve at half-maximal effect
Outline: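 Rat S16 Schwann cells stably carrying firefly luciferase driven by a PMP22 intronic element, in 10% FBS, treated 24 h at 37 C. ONE-Glo luminescence normalized to PTC124 control and DMSO (0%); curves classed by r2, magnitude and activity.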

[2] = S16 Schwann cell PMP22 intronic element beta-lactamase assay (AID 624044; calls by dose curve;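 also: 0% = DMSO and -100% = potassium clavulanate positive control; nearly all actives have a fitted effect of over 15% in size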); details: S16 rat Schwann cells, PMP22 element beta-lactamase FRET, 24 h; ratio activity, negative = inhibition: at 38.3 µM (top of the series) unless noted
Outline: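 Rat S16 Schwann cells with beta-Lac driven by a PMP22 intronic element, compound-treated 24 h at 37 °C. LiveBLAzer FRET B/G read: 460 nm normalized to potassium clavulanate vs DMSO; 535 nm FRET as viability; concentration-effect curves classified.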

[3] = S16 Schwann cell viability assay (CellTiter-Glo assay) (AID 624031);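 also: native untransfected S16 rat Schwann cells; cellular ATP luminescence as a viability measure; plate controls were DMSO-treated cells for no effect and cell-free wells for full effect; nearly all actives have a fitted effect of over 70% in size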
Outline: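 Parental S16 cells, 24 h compound, 37 °C. ATP-luminescence viability; DMSO = 0% activity, empty wells as reference; curves classified by fit quality and efficacy.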

[4] = qHTS assay for small molecule activators of the nuclear factor-kappa B (NF-kB) signaling pathway (AID 651749; active = well fitted activation curve with a large enough effect in the signal ratio; the % refers to the signal ratio; also: % of control where 0% means no effect); details: NF-kB-bla ME-180 cells, beta-lactamase FRET ratio, 16 h; active compounds read high
Outline: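 Incubation lasted 16 hr at 37C in 5% CO2 after 23 nL compound addition to ME-180 NF-kB-bla cells. Activation appears as beta-lactamase-mediated FRET loss.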

[5] = qHTS assay for small molecule disruptors of the mitochondrial membrane potential - 1 hr assay (AID 651754; calls by dose curve; also: nearly all actives have a fitted effect of over 35% in size; also: potency is read from the fitted curve at half-maximal effect)
Outline: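 Steps: seed HepG2 cells and let attach overnight; pin-transfer compound or vehicle; incubate 1 hr at 37C; add Mito-MPS dye for 30 min; read two-channel fluorescence for monomer and aggregate forms.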

[6] = qHTS assay for small molecule disruptors of the mitochondrial membrane potential - 5 hr assay (AID 651755; calls by dose curve; also: nearly all actives have a fitted effect of over 40% in size; also: potency is read from the fitted curve at half-maximal effect)
Outline: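 HepG2 cells (2,000/well), attached overnight, exposed to compound 5 hr at 37C, then Mito-MPS dye 30 min. Fluorescence read for monomers (490/535 nm) and aggregates (540/590 nm).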

[7] = target: Tumor necrosis factor (Homo sapiens) (UniProt P01375); test: qHTS assay to identify small molecules that stimulate Tumor Necrosis Factor-alpha (TNF-alpha) secretion (AID 651757; active = well fitted curve in the direction sought with a large enough effect in the signal ratio; the % refers to the signal ratio; also: 0% is about no effect)
Outline: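 Secreted TNF-alpha from compound-treated THP-1 cells (17 hrs, 37 C) was quantified with a homogeneous time-resolved fluorescence antibody assay.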

[8] = target: Peroxisome proliferator-activated receptor alpha (Homo sapiens) (UniProt Q07869); test: qHTS assay for small molecule agonists of the peroxisome proliferator-activated receptor alpha (PPARalpha) signaling pathway (AID 651778); details: PathHunter PPARalpha complementation, chemiluminescence, 6 h; active compounds read high; also: % of control where 0% means no effect
Outline: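 Enzyme-fragment complementation assay in which ligand-bound PPARalpha translocates and forms an active enzyme that generates chemiluminescence. Cells were plated overnight, exposed to compound for 6 hr at 37 C, and then given detection reagent for 60 min at room temperature.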

[9] = target: Nuclear receptor ROR-gamma (Homo sapiens) (UniProt P51449); test: qHTS assay for small molecule antagonists of the retinoid-related orphan receptor gamma (ROR-gamma) signaling pathway (AID 651802);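 also: CHO cells with doxycycline-induced ROR-gamma expression; luciferase reporter luminescence driven by ROR response element; % is scaled to controls: 0 for no effect and ±100 for the full control effect; nearly all actives have a fitted effect of over 60% in size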
Outline: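 Antagonism is scored as a fall in luminescence from a RORE-luciferase reporter in CHO cells expressing ROR under a TET-inducible promoter, measured 16hr after doxycycline induction in the presence of compound.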

[10] = qHTS assay for small molecule agonists of the antioxidant response element (ARE) signaling pathway (AID 651741; active = well fitted activation curve with a large enough effect in the signal ratio; the % refers to the signal ratio; also: potency is read from the fitted curve at half-maximal effect; as to activation: % of control where 0% means no effect)
Outline: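 HepG2 ARE-bla cells plated at 2,000 cells/well and incubated 5 h at 37 C/5% CO2 received 23 nL compound in DMSO. After 16 h at 37 C, LiveBLAzer B/G FRET substrate was applied for 2 h at room temperature and fluorescence read.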

[11] = qHTS assay for environmental chemicals that activate the Aryl hydrocarbon Receptor (AhR) signaling pathway (AID 651777); details: 1A2-DRE human hepatoma cells, luciferase, 24 h; activation: active compounds read high; also: nearly all actives have a fitted effect of over 15% in size; also: potency is read from the fitted curve at half-maximal effect; as to activation: % of control where 0% means no effect
Outline: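 Reporter gene assay: hepatoma cells with DRE/CYP1A2-luciferase, 24 hr compound incubation at 37 C, 5% CO2, luminescence after One-Glo (30 min, RT).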

[12] = target: Glutaminase kidney isoform, mitochondrial (Homo sapiens) (UniProt O94925); test: qHTS for Inhibitors of Glutaminase (GLS): LOPAC Validation (AID 624146); details: glutaminase enzyme activity inhibition; also: potency is read from the fitted curve at half-maximal effect; nearly all actives have a fitted effect of over 60% in size
Outline: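 Human kidney-isoform GLS in 45 mM KH2PO4 pH 8.2, 0.02% Tween-20, with compound, started with 1mM L-Glutamine (added stock). Glutamate oxidase/HRP/Amplex red coupled fluorescence read at start and after 30 min at RT.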

[13] = qHTS of Trypanosoma Brucei Inhibitors: LOPAC Validation (AID 624147); also: 0% is about no effect
Outline: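 Readout: single end-point luminescence (Kinase-Glo Plus, 10 min). Reaction conditions were TbPYK/substrate plus 130 uM ADP, 45 min at RT, pH 7.2 TEA buffer. No-enzyme wells served as controls, and data were normalized before concentration-response fitting.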

[14] = target: Glucagon-like peptide 1 receptor (Homo sapiens) (UniProt P43220); test: qHTS of GLP-1 Receptor Agonists: LOPAC Validation (AID 624148);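 also: 0% is about no effect; higher luminescence signal means agonism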
Outline: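 HEK293 cells stably co-expressing GLP-1R and a cAMP-responsive luciferase reporter, plated 12 hours before compound, then incubated 4-6 hr at 37 deg C. Luminescence read 12 min after detection reagent.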

[15] = qHTS of Nrf2 Activators: LOPAC Validation (AID 624149); also: 0% is about no effect
Outline: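 ARE reporter activation measured in AREc32 firefly luciferase cells after 24 hr compound exposure; Steady-Glo luminescence.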

[16] = HTS Assay for Allosteric Antagonists of the Human D2 Dopamine Receptor: Hit Validation in HTRF (AID 624455);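 also: stable D1 dopamine receptor cell line scored for blocking the D1 response; % is scaled to controls: 0 for no effect and ±100 for the full control effect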
Outline: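 Signal from an HTRF read-out in D1-expressing stable cells gave hit activity as inhibition of the D1 response.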

Nuclear receptor ROR-gamma (Homo sapiens), sequence (P51449 whole entry, looked up): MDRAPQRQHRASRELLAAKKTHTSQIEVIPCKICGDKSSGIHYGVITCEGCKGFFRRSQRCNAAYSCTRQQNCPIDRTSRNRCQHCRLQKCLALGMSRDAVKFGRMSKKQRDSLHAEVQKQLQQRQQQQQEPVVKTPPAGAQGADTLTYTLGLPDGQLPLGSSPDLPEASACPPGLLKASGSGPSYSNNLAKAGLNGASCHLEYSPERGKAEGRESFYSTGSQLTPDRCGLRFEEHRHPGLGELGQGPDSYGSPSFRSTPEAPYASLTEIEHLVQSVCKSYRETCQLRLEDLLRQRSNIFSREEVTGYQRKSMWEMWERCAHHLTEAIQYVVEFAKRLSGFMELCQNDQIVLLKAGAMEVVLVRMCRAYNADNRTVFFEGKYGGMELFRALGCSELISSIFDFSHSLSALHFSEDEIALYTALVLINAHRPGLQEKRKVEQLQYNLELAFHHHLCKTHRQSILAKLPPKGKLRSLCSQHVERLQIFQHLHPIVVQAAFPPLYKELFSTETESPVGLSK
Peroxisome proliferator-activated receptor alpha (Homo sapiens), sequence (Q07869 whole entry, looked up, the tested form may be a part): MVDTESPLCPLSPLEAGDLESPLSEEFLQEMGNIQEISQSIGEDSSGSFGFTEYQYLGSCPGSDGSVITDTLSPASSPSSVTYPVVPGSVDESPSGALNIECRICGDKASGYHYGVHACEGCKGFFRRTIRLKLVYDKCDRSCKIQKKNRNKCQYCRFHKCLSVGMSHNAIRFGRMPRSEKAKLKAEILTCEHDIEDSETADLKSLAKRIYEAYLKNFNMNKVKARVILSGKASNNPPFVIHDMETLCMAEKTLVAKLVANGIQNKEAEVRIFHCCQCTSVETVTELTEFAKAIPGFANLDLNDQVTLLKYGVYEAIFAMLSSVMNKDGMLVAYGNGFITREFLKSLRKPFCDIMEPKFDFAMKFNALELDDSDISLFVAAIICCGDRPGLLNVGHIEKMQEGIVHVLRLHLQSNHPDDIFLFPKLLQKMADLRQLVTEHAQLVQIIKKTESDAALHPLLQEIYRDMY
Tumor necrosis factor (Homo sapiens), sequence (P01375 whole entry, looked up): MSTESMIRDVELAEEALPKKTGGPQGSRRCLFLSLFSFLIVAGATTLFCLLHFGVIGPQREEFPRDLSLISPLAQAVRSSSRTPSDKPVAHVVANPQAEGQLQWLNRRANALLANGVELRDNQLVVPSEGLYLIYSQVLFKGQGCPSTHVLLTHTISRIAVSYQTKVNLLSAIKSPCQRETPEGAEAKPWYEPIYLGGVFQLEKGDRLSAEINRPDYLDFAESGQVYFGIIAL
Glucagon-like peptide 1 receptor (Homo sapiens), sequence (P43220 whole entry, looked up): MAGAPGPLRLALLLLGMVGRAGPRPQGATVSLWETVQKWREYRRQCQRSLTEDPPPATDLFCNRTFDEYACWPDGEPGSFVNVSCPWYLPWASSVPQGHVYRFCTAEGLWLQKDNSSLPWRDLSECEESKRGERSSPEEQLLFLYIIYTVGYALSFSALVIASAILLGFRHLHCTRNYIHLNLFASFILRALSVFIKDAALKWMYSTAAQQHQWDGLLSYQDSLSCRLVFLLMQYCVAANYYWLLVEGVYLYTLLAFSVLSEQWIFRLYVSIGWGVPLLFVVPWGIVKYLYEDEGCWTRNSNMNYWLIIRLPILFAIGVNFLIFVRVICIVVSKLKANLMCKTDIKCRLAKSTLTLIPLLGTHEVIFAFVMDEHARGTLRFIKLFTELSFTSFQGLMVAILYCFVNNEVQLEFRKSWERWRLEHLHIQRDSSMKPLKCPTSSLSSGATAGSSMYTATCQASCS
Glutaminase kidney isoform, mitochondrial (Homo sapiens), sequence (O94925 whole entry, looked up, canonical isoform): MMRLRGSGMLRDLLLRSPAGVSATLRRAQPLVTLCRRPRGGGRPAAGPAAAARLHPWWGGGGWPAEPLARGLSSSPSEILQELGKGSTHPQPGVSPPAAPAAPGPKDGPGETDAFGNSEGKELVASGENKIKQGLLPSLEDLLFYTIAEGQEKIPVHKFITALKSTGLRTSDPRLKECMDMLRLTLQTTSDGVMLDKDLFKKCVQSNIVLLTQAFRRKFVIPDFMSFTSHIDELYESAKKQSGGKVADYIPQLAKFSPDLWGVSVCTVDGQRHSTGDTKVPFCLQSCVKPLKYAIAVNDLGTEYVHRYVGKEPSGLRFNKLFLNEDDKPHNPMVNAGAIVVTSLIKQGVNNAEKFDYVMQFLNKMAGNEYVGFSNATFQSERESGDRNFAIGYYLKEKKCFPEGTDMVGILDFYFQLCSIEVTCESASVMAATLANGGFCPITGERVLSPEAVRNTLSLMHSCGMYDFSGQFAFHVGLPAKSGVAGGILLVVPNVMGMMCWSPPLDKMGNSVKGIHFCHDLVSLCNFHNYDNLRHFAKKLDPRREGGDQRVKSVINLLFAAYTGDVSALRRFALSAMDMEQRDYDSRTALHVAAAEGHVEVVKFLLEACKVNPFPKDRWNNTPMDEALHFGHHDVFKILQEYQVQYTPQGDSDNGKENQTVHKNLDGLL

COc1ccc2nc(NC(=O)Nc3ccccc3)sc2c1
inactive: Potency [1] | ratio activity, negative = inhibition [2] -14.6%

CCCCC
inactive: Potency [3] | ratio activity, negative = inhibition [2] 1.47% | activation [4] -0.668% | Potency [5] | Potency [6] | Potency [7] | max response [8] -0.71% | Potency [9]

CC(C)[C@@H]1CC[C@@H](C)C[C@H]1O
inactive: Potency [10] | activation [4] 0.809% | activation [11] -0.378% | max response [8] -1.09%

CCCCC[C@H](O)/C=C/[C@H]1[C@H](O)CC(=O)[C@@H]1C/C=C\CCCC(=O)O
inactive: Potency [3] | ratio activity, negative = inhibition [2] -1.59%

C[C@H](CCC(=O)O)[C@H]1CC[C@H]2[C@@H]3[C@H](O)C[C@@H]4C[C@H](O)CC[C@]4(C)[C@H]3C[C@H](O)[C@]12C
inactive: Potency [10] | activation [4] -0.745% | Potency [5] | Potency [6] | Potency [7] | activation [11] -1.36% | max response [8] 0.161% | Potency [9]

O=c1n(CC2CO2)c(=O)n(CC2CO2)c(=O)n1CC1CO1 (stereo not drawn)
active: Potency [10] 7.5 µM and 6.86 µM
inactive: Potency [3] | activation [4] -0.976% and -0.874% | Potency [5] | Potency [6] | activation [11] 1.5% and 3.12% | max response [8] -0.847% and -0.241% | Potency [9]

NC(=O)[C@@H]1CCCN1C(=O)[C@H](Cc1cnc[nH]1)NC(=O)[C@@H]1CCC(=O)N1
inactive: Potency [3] | Potency [1] | ratio activity, negative = inhibition [2] 6.16%

CC(C)(COP(=O)(O)OP(=O)(O)OC[C@H]1O[C@@H](n2cnc3c(N)ncnc32)[C@H](O)[C@@H]1OP(=O)(O)O)C(O)C(=O)NCCC(=O)NCCS (stereo partly drawn)
inactive: Potency [3] | Potency [1] | ratio activity, negative = inhibition [2] 1.27%

COC(=O)CCC[N+](C)(C)C
inactive: Potency [1]

CCCCCCCCCCCCCCCCCC(=O)OCC(C)O (stereo not drawn)
inactive: Potency [1]

O=C(OCc1ccccc1)c1ccc(O)cc1
inactive: Potency [3] | Potency [1] | activation [11] 0.611% | max response [8] -0.0988%

CC(C)(C)c1ccc2c(S(=O)(=O)O)c(C(C)(C)C)ccc2c1
inactive: Potency [3] | Potency [1] | ratio activity, negative = inhibition [2] -0.38%

Oc1ccc(/C=C/c2cc(O)cc(O)c2)cc1
inactive: outcome [13] | outcome [14] | outcome [15] | outcome [16] | activation [4] 5.67% | max response [8] -3.92% and -4.52% | Potency [9]
active: Potency [12] 5.01 µM | Potency [10] 19.3 µM and 37.6 µM | Potency [5] 1.88 µM | Potency [6] 5.31 µM | Potency [11] 25.1 µM

Cc1c(Cl)cccc1Nc1ncccc1C(=O)O
inactive: Potency [3] | Potency [1] | ratio activity, negative = inhibition [2] -7.17%

Cc1cccc(Nc2ncccc2C(=O)O)c1C
inactive: Potency [3] | Potency [1] | ratio activity, negative = inhibition [2] 6.34%

CCN(CC)CCC(=O)N1c2ccccc2Sc2ccc(C(F)(F)F)cc21
active: Potency [1] 14.4 µM
inactive: Potency [3] | ratio activity, negative = inhibition [2] -1.58%

C=CC[N+]1([C@H]2C[C@H]3[C@@H]4CC[C@H]5C[C@H](O)[C@@H](N6CCOCC6)C[C@]5(C)[C@H]4CC[C@]3(C)[C@H]2OC(C)=O)CCCC1
inactive: Potency [3] | ratio activity, negative = inhibition [2] -0.444%

CC(CC=O)CCCC(C)(C)O (stereo not drawn)
inactive: Potency [3] | Potency [1] | ratio activity, negative = inhibition [2] 3.36%

O=C(O)CCC(=O)c1ccc(-c2ccccc2)cc1
inactive: Potency [3] | Potency [1] | ratio activity, negative = inhibition [2] 0.885% [at 17.1 µM]

[O-][N+](=Nc1ccccc1)c1ccccc1
inactive: Potency [3] | ratio activity, negative = inhibition [2] 3.38% | activation [4] 0.0708% | Potency [5] | Potency [6] | Potency [7] | max response [8] 10.8%
